# Screens as filed in PubChem BioAssay.
# The list is not random: actives were taken first. Their share in the collection is about 2.4%.
# Anesthetic bind – binds horse apoferritin like a general anesthetic; Potency, µM (doses to about 77.5 µM), usual class: inhibitors; apoferritin/1-aminoanthracene competitive binding, fluorescence; 0.074% of 350,000 active; P02791; also: nearly all actives have a fitted effect of over 20% in size
# Target sequence (P02791 2-175 limits assumed): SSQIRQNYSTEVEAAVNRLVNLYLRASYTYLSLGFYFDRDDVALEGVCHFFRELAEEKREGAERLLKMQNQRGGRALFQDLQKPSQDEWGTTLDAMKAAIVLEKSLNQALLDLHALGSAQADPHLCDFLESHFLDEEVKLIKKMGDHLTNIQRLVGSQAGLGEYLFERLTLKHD
#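 Horse-spleen apoferritin (10 uM) in 50% saturated 1-aminoanthracene in PBS was incubated 10 min at room temperature with compound. Fluorescence (ex 380, em 535 nm) was normalized to free and bound 1-AMA, with concentration-response fitted by a four-parameter Hill equation.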
# TGFb SMAD3 inh – inhibitors of TGF-b signaling; 1.2% of 410,000 active; HepG2 CAGA-GFP TGF-b/SMAD3 reporter, GFP fluorescence, 18 h; TGF-beta stimulated, 500 pg/mL final; AID 588855; Potency, µM (doses to about 46.1 µM), hits mostly inhibitors; also: nearly all actives have a fitted effect of over 65% in size
#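 Read-out: total well GFP (ex488/em500-530) summed from mean per-cell fluorescence. Cells: HEPG2 CAGA-GFP, 1% FBS DMEM, 18 h at 37 degrees C with 500 pg/mL final TGF-beta. Unstimulated wells served as the full-inhibition control; stimulated DMSO wells = 0%.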
# HepG2 viability – HepG2 cytotoxicity, counter-screen for TGF-b inhibitors. AID 588856. 0.76% of 410,000 active. HepG2 CAGA-GFP viability, ATP luminescence, 18 h. Potency, µM (series often up to 46.1 µM), hits mostly cytotoxic
#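 HepG2 CAGA-GFP cells (1000/well, DMEM with 1% FBS) received compound, then TGF-beta at 500 pg/mL final, and were incubated 18 hours at 37 degrees C. Viability was read by CellTiter-Glo luminescence. Media-only wells were set as complete cell-killing and DMSO as no toxicity.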
# ATXN viability – viability counter-screen for ATXN expression inhibitors; S2 cells (HEK-293 line with an ATXN2-luciferase reporter) viability, CellTiter-Fluor protease fluorescence, 24 h; Potency, µM (highest dose often 56.7 µM), hits mostly cytotoxic; 0.49% of 400,000 active; AID 651635; also: nearly all actives have a fitted effect of over 40% in size
# ATXN2 expr inh – inhibitors of ATXN2 expression; HEK-293 ATXN2-luciferase reporter, luminescence, 24 h; Potency, µM (series often up to 57 µM), most hits filed as inhibitors; 0.72% of 360,000 active; also: nearly all actives have a fitted effect of over 55% in size
#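 qHTS (up to 57 uM final) was run with 24 h compound exposure of reporter cells at 37 °C. Each well was multiplexed: SteadyGlo luminescence measured ATXN2-luciferase expression after a fluorogenic Gly-Phe-AFC viability readout (25 uM final).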
# Numbers stand for hits; - = inactive; ? = inconclusive; . = not tested or not shown. Calls follow the shape of the dose curve; as a rule, active = well fitted curve in the direction sought with a large enough effect; inconclusive = small, poorly fitted or top-dose-only effect, or another doubt; inactive = no such curve, though single readings can be large; an effect the other way counts as inactive or inconclusive.
SMILES,Anesthetic bind,TGFb SMAD3 inh,HepG2 viability,ATXN viability,ATXN2 expr inh
NCC(c1ccccc1)c1c[nH]c2ccccc12 (stereo not drawn),-,?,-,-,-
C#CCOCCOCCOCCNc1nc(N2CCN(C(=O)CCCCCCCCCCNC(=O)[C@H](CO)n3cc(CCCSC)nn3)CC2)nc(N2CCN(C(=O)CCCCCCCCCCNC(=O)[C@H](CCCCN)n3cc(CCO)nn3)CC2)n1,.,-,-,?,-
C=CCSc1nc2ccccc2n1C(=O)/C=C/c1cc(OC)c(OC)c(OC)c1,?,?,11µM,3.5µM,10µM
COc1ccc(CN2CC[C@H]3C=CC[C@@H](C(=O)Nc4ccc(Cl)cc4Cl)[C@H]3C2=O)cc1OC,.,?,-,.,.
c1ccc2c(C(c3c[nH]c4ccccc34)c3c[nH]c4ccccc34)c[nH]c2c1,.,?,-,.,.
O=C(COc1ccc(-c2ccccc2)cc1)N/N=C/c1ccccc1Br,?,?,-,-,-
CCN(CC)CCCNc1nc2ccccc2c2[nH]c3ccc(OC)cc3c12,.,?,-,5.97µM,?
CCC/C=C/c1ccc(CN2C(CC(C)C)C(=O)N(Cc3cn(CCC4OCCCO4)nn3)CCS2(=O)=O)cc1 (stereo not drawn),.,13µM,16µM,.,?
CC1=C(C(=O)OC(C)C)C(c2cccs2)C(C(=O)OC(C)C)=C(C)N1,-,18µM,-,-,-
Cc1nc([N+](=O)[O-])c(Sc2nc3ccc([N+](=O)[O-])cc3[nH]2)n1Cc1ccccc1,-,-,10µM,?,-
COC(=O)C1=C(C(=O)OC)C(C(=O)OC)N2C=CC=CC2=C1C(=O)OC (stereo not drawn),.,-,-,-,-
CCOC(=O)c1c(NC(=O)COC(=O)c2ccc(Cl)nc2)sc(C(=O)N(C)C)c1C,.,-,-,-,-
Cc1cc(C)c2c(=O)n(CC(=O)NCCCN3CCN(c4ccccc4F)CC3)sc2n1,-,?,-,19µM,?
CN(C)c1ccc(-c2c3ccccc3nc3ccccc23)cc1,.,-,-,.,.
CCCCN1C(=O)c2[nH]nc(-c3ccccc3O)c2C1c1ccc(OCc2ccccc2)cc1 (stereo not drawn),-,3.5µM,-,.,.
CCn1c2ccccc2c2cc(C3C(C#N)=C(N)Oc4n[nH]c(COC)c43)ccc21 (stereo not drawn),-,10µM,4µM,-,2.5µM
COc1ccc(-c2n[nH]c(C)c2-c2cnn(-c3ccccc3)c2)c(O)c1C,-,12.6µM,-,-,?
O[C@H]1C[C@H](c2ccccc2)N(Cc2cccs2)C[C@@H]1n1cc(-c2ccc(F)cc2)nn1,.,?,11µM,32µM,16µM
O=C(O)CCn1c2c(c3ccccc31)C[C@H](NS(=O)(=O)c1ccc(F)cc1)CC2,.,.,.,-,-
CC(C)C[C@H]1CN([C@@H](Cc2ccccc2)CN2CCC[C@@H]2CN2C(=O)C(=O)NC[C@@H]2Cc2ccccc2)C(=O)C(=O)N1CCc1ccccc1,.,?,-,25.1µM,?
COc1cccc2cc(-c3nc(-c4ccccc4)c(C)s3)c(=O)oc12,.,-,-,.,.
CC(C)(C)n1ncc2c(=O)n(Cc3cccc(C(F)(F)F)c3Cl)cnc21,.,-,-,.,.
CC(C)C[C@@H](CN1CCC[C@@H]1CN1C(=S)NC[C@@H]1Cc1ccccc1)N1C[C@H](Cc2ccc(O)cc2)N(CC2CCCCCC2)C1=S,.,?,-,14.1µM,22.4µM
C#CCN(C[C@@H]1[C@@H](OC(=O)NCCCCCC)[C@@H](OC(=O)NCCCCCC)Cn2c(=O)ccc(=O)n21)S(=O)(=O)c1ccc(C)cc1,.,6.3µM,6.3µM,4µM,3.5µM
N#C/C(=N\Nc1ccc([N+](=O)[O-])cc1)C(N)=S,-,?,-,22µM,-
SMILES,Anesthetic bind,TGFb SMAD3 inh,HepG2 viability,ATXN viability,ATXN2 expr inh
O=C(C=Cc1cccc(Cl)c1)c1ccccc1,.,?,18µM,-,-
CC(C)=CCc1cc([C@@H]2CC(=O)c3ccc(O)c(CC=C(C)C)c3O2)ccc1O,.,13µM,-,?,?
COc1cccc(CNc2ccc(F)c(Cl)c2)c1,8.9µM,-,-,?,-
COc1ccc(CNS(=O)(=O)c2cc(C(=O)Nc3cc(Cl)cc(Cl)c3)ccc2F)cc1,-,7.1µM,10µM,.,.
Cc1ccc(-c2ccnc(-n3ncc(C(=O)N(C)CC4CCCN(C)C4)c3C)n2)o1 (stereo not drawn),.,.,.,-,.
Cc1ccc(F)cc1CNC(=O)c1sc2ncnc(NCC3CCCO3)c2c1C (stereo not drawn),.,.,.,-,.
O=C(NCCCN1CCN(c2ccc(F)cc2)CC1)c1cc2c(s1)-c1ccccc1OC2,-,?,-,?,28µM
Cc1ccc(S[C@@H](CCN2CC[C@H](C)CCC2=O)c2ccccc2)cc1,-,?,-,?,-
Cc1cccc(NC(=O)CCNS(=O)(=O)c2cccc3nonc23)c1C,-,-,-,-,-
